The list is not random: actives were taken first. Their share in the collection is about 4.1%.
hcDAF-12 act = H. contortus DAF-12 activation, primary screen; HEK293 hcDAF-12 lit1-tk-luc reporter, luminescence; 0% DMSO, 100% Δ7-dafachronic acid; activation, % at 6.8 µM; actives 1.4% (n = 370,000); AID 652067;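 active means activation above the mean of all tested compounds plus 3 SD, cut at about 5.5% in these data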;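 further: 100% = response to 3 µM Δ7-dafachronic acid high control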
DAX1 inh-1 = inhibits human nuclear receptor DAX1; inhibition, % at 6.75 µM; HEK293 Gal4-DAX1 luciferase reporter, luminescence; actives 0.99% (n = 340,000);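 active means inhibition above the mean over all tested compounds plus 3 SD, cut at about 4.2% in these data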;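 further: 0% = DAX1-transfected cells with DMSO and 100% = empty-vector control cells with DMSO; inhibition shows as a rise in luminescence from relieved DAX1 repression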
Target sequence (P51843 207-470 limits assumed): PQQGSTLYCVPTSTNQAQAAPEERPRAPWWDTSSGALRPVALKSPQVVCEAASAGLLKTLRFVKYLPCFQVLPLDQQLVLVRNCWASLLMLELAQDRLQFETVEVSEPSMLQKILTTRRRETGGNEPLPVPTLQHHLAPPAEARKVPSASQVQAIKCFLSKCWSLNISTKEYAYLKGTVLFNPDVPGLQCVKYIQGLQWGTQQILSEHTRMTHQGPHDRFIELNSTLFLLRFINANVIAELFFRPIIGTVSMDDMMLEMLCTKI
ssDAF12 agonist = activates DAF-12 receptor from parasite S. stercoralis. actives 1% (n = 370,000). AID 652126. HEK293 ssDAF-12/GRIP1 lit1-tk-luc reporter, luminescence; % of 3 µM dafachronic acid response. activation, % at 6.8 µM;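 active means activation above the mean over all tested compounds plus 3 SD, cut at about 0.9% in these data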;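 further: 0% = DMSO-only wells and 100% = 3 µM delta7-dafachronic acid wells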
hgDAF-12 ag = agonists of H. glycines DAF-12 nuclear receptor. activation, % at 6.8 µM. actives 1.8% (n = 370,000). AID 687014. HEK293 GAL4-hgDAF12 UAS-luciferase reporter, agonist luminescence; normalized to butyrate control;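 active means activation above a cutoff set at the mean of all screened compounds plus 3 SD, cut at about 10% in these data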;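 further: 0% = DMSO wells and 100% = sodium butyrate wells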
DAX1 inh-2 = inhibitors of DAX1 repression of SF-1 activated StAR promoter. HEK293T StAR-luciferase reporter, SF-1/DAX-1 repression relief. inhibition, % at 6.8 µM. AID 652010. actives 1.1% (n = 370,000);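 active means inhibition above the mean over all tested compounds plus 3 SD, cut at about 3.6% in these data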;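 further: 0% = DAX-1 cells with DMSO and 100% = cells lacking DAX-1 with DMSO; higher inhibition means more luminescence from relief of DAX-1 repression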
LXR ag = counter-screen for hcDAF-12 agonists: agonists of human LXR-beta. activation, % at 6.8 µM. HEK293 Gal4-LXR tk-luc reporter, luminescence, 24 h; normalized: DMSO 0%, positive control 100%. 3,400 tested, under 10 active. shares compounds with hcDAF-12 act;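 active means mean percent activation of the reporter above a cutoff set as the average over tested compounds plus their standard deviation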
hcDAF12 conf = confirmation of H. contortus DAF-12 agonists; HEK293 hcDAF-12 lit1-tk-luc reporter, luminescence; % of Δ7-dafachronic acid response; actives 61% (n = 3,400); shares compounds with hcDAF-12 act; activation, % at 6.8 µM;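 active means mean activation across triplicate tests above the threshold derived from the earlier primary screen, cut at about 5.5% in these data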;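 further: 0% = DMSO only wells and 100% = 3 µM Δ7-dafachronic acid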
* hit, by the source's call; . = not tested or not shown.

SMILES	hcDAF-12 act	DAX1 inh-1	ssDAF12 agonist	hgDAF-12 ag	DAX1 inh-2	LXR ag	hcDAF12 conf
CCCCN(CC)CCNC(=O)c1cc2c(-c3ccc(Cl)cc3)nn(C)c2s1	10*	2	1.3*	6	2	0	11*
CNC(=O)c1cc2c(ccc3ccccc32)o1	7.9*	0	-1	4	0	0	1
N#CC1(C(N)=O)OC12CCS(=O)(=O)c1ccccc12 (stereo unspecified)	0	2	-1	-3	0	.	.
O=C(NO)c1ccccc1O	1	-1	-1	-2	0	.	.
O=C(NCCc1c[nH]c2ccccc12)c1cnc2sccn2c1=O	8.6*	3	1.4*	10	3	1	8.9*
CCN(C[C@H]1N[C@@](CC)(C(=O)OC)[C@H]2C(=O)N(C)C(=O)[C@@H]12)C(=O)c1ccc(F)cc1	12*	1	-1	-4	1	0	3
O=C(O)c1ccc(O)cc1O	-1	1	0	-1	0	.	.
O=C(Cn1nnc(N2CCOCC2)n1)NN=Cc1ccccc1Cl	0	.	-1	2	-1	.	.
CCN(CC)C(=O)CC[C@H]1CC[C@]2(CCCN(C3CCCCC3)C2)O1	-1	.	-1	1	1	.	.
CC(=O)NNc1nc(-c2ccccc2)cs1	4	0	-1	1	0	.	.
O=C(NCCNC(=O)c1ccccc1)c1ccccc1	-1	0	-1	1	0	.	.
Cc1ccccc1C(=O)NC1CCCCN(C(C)C)C1=O (stereo unspecified)	-3	.	0	2	0	.	.
COc1ccc(C(=O)/C=C/Nc2cc(C)ccn2)cc1	10*	-3	0	14*	2	2	11*
O=C(CS(=O)(=O)c1ccccc1)Nc1nc2ccccc2s1	7.1*	1	0	5	0	0	3
O=C1NC[C@@H](CCCCN2C[C@H](Cc3ccc(O)cc3)N(CCC3CCCCC3)C(=O)C2=O)N(CCC2CCCCC2)C1=O	-2	.	-1	-2	0	.	.
c1ccc(-c2ccccc2C2Cc3nnccc3CN2)cc1 (stereo unspecified)	-2	.	0	-1	0	.	.
Cc1ccc(NC(=O)CSc2cn[nH]n2)cc1	7.0*	0	0	1	0	0	1
CC(C)[C@H](NC(=O)c1ccccc1)C(=O)OCC(=O)Nc1ccc(S(=O)(=O)N2CCOCC2)cc1	-2	-1	-1	-1	0	.	.
O=C(N=Nc1c(O)[nH]c2ccccc12)c1cccs1	15*	2	1.9*	21*	4.4*	1	15*
COc1ccc(C2c3[nH]c4ccccc4c3CCN2C(=O)c2ccc(=O)n(C)n2)c(F)c1 (stereo unspecified)	6.9*	1	0	8	0	0	5
COC(=O)c1c(NC(=S)Nc2ccc(F)cc2[N+](=O)[O-])sc2c1CCCCC2	9.5*	1	0	2	-1	0	2
N#Cc1ccc(-c2nc3c4ccccc4ccn3c2CC2CCCCC2)cc1	2	.	0	6	-1	.	.
CN(C)C(=O)Cn1cc(S(=O)(=O)Cc2ccccc2)c2ccccc21	6.6*	0	-1	1	0	0	3
O=C(CNc1cccc2ccccc12)c1ccc([N+](=O)[O-])cc1	6.8*	0	0	-2	0	0	2
c1ccc(-c2nc3cc4ccccc4cc3[nH]2)nc1	8.8*	-3	0	9	2	2	11*
COc1ccc(C2c3[nH]c4ccccc4c3CCN2C(=O)Cc2nonc2C)c(F)c1 (stereo unspecified)	5.7*	0	0	9	1	.	.
N#CC1(Nc2ccc3ccccc3c2)CCCC1	6.9*	3	0	9	4.1*	0	7.0*
CC(C)(C)OC(=O)N[C@H]1C=C[C@@H](CC(=O)OCC(F)(F)F)C1	0	.	0	6	2	.	.
CC(C)(N[C@@H](Cc1c[nH]c2ccccc12)C(=O)NCC(c1ccccc1)c1ccccc1)C(=O)NC1CCCCC1	-1	.	-1	-1	.	.	.
